The list is not random: actives were taken first. Their share in the collection is about 0.97%.
pAkt inh: Akt phosphorylation inhibition | Neuro2A IGF-stimulated pAkt S473 HTRF, 20 min; active compounds read low | 0.32% of 360,000 active | activity change, % for hits at 50 µM; in the data active = activity change below about -80%; inconclusive = mostly about -51% to -80%
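Neuro2A cells (4,500/well, DMEM with 0.5% FBS) were treated with compound at a single 50 µM final concentration, stimulated with 6 nM IGF for 20 min at 37 °C, and lysed. Phospho-Akt Ser473 was read by HTRF as 665/615 ratio ×10^4.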
Mm-Cpn inhibitor: M. maripaludis TRiC chaperonin inhibition. purified Mm-Cpn ATPase, ADP Transcreener TR-FRET. Potency, µM (titrated, usually from 76.9 µM), actives largely listed as inhibitors. 0.031% of 330,000 active. AID 504842; note: nearly all actives have a fitted effect of over 80% in size
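Inhibition of chaperonin ATP hydrolysis is measured as reduced ADP production, detected by competitive TR-FRET in which signal falls with ADP. Final enzyme 25 nM and ATP 10 uM, reacted 30 min at 37°C.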
uPA generation: cell surface uPA generation inhibition | cell surface uPA generation assay, qHTS | AID 540303 | Potency, µM (titrated, usually from 38.3 µM), usual class: inhibitors | 0.31% of 330,000 active; active = well fitted inhibition curve with a large enough effect; inconclusive = small, poorly fitted or top-dose-only effect; inactive = no such curve, though single readings can be large or run the other way; tested in mouse RAW 264.7 cells; note: nearly all actives have a fitted effect of over 55% in size
Epigenetic reg: derepresses silenced GFP reporter in murine cells | Potency, µM (highest dose often 53.9 µM), most hits filed as activators | 0.2% of 280,000 active | murine LDR cells, GFP reporter derepression, 30 h; note: nearly all actives have a fitted effect of over 60% in size
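Murine LDR cells bearing a silenced CMV-driven GFP reporter were exposed to compound for 30 h at 37 C. After PBS washes, GFP-positive cells (20-120 um objects) counted by laser-scanning microplate cytometry.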
CCT chaperon mod: modulators of cytosolic chaperonin (CCT/TRiC) activity; purified chaperonin ATPase assay, HTRF ADP detection, 30 min; activity change, % (test concentration not listed), hits read low; 0.3% of 360,000 active; AID 651819; in the data active = activity change below about -30%
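TRiC at 40 or 20 nM final (batch-dependent) in 30 mM Tris pH 7.4, 100 mM KCl, 5 mM MgCl2, 1 mM DTT, with compound at single 76 uM and 10 uM ATP, 30 min at 37 deg C. ADP detected by HTRF Transcreener, 665/615 ratio.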
MBNL1 CUG block: blocks human MBNL1 binding to CUG repeat RNA | TR-FRET MBNL1-His/biotin-(CUG)12 binding, 665/545 ratio | 0.036% of 280,000 active | Q9NR56 | Potency, µM (top dose mostly 57.5 µM), hits mostly inhibitors | AID 2675; active = well fitted inhibition curve with a large enough effect in the signal ratio, with a control signal flat, not every such curve was filed as active; inconclusive = small, poorly fitted or top-dose-only effect, or effect the other way, or a change in a side signal; inactive = no such curve, though single readings can be large or run the other way; the % refers to the signal ratio
Target sequence (Q9NR56 whole entry, looked up): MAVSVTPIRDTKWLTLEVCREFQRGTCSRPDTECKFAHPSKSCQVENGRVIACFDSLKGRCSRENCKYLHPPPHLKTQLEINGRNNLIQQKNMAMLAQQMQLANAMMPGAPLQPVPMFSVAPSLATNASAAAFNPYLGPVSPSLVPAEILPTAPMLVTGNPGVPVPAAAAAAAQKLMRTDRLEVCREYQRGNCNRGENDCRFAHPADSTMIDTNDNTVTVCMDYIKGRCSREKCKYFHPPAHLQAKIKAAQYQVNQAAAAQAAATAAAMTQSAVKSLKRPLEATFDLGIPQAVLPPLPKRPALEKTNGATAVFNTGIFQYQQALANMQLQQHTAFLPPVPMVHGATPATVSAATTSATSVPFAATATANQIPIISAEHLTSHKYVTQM
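Compound titration spanned 92 nM–58 uM against the MBNL1-His/biotin-(CUG)12 complex. After 60 min at room temperature with 5 nM streptavidin-XL665 and 0.055 ng/ul terbium anti-His, ratiometric 665/545 nm emission (Ex 340 nm) normalized to controls.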
Large screens that a line does not name were inactive. Unless noted, calls come from the whole dose curve; as a rule, active = well fitted curve in the direction sought with a large enough effect; inconclusive = small, poorly fitted or top-dose-only effect, or another doubt; inactive = no such curve, though single readings can be large; an effect the other way counts as inactive or inconclusive.

CCc1ccccc1NC(=O)Cn1nnc(C(=O)NCc2cccc(OC)c2)c1N	uPA generation 4µM
Cc1ccc(-n2nc3c(=O)n(CCCC(=O)NCc4cccc(F)c4)nc(C)c3c2C)cc1	uPA generation inconclusive (no result: Epigenetic reg)
N#C/C(=C\c1ccc(N2CCOCC2)o1)c1ccccc1	Epigenetic reg 11µM
CCN(CC)CCn1c2c(c(SCC(=O)Nc3ccccc3Cl)nc1=O)CCC2	CCT chaperon mod -33.8 (no result: Epigenetic reg, MBNL1 CUG block)
COC(=O)Cc1nnc(Nc2cccc(C)c2)c2ccccc12	none
COC(=O)CN(c1ccc(C)c(Cl)c1)S(C)(=O)=O	pAkt inh -90%, Mm-Cpn inhibitor inconclusive
CSc1cc(/C=N/O)c(SC)s1	pAkt inh -116%, Mm-Cpn inhibitor inconclusive
CC(=O)N1CCN(C(=O)c2ccc(S(=O)(=O)Nc3cccc(C(F)(F)F)c3)cc2)CC1	none (no result: Epigenetic reg, MBNL1 CUG block)
COc1cc(OC)c2c(-c3cccc(-c4ccc(O)cc4)c3)cc(=O)oc2c1	uPA generation inconclusive (no result: MBNL1 CUG block)
CCCCN(CCCC)CCNC(=O)c1cn(CC)c2ccc(S(=O)(=O)N3CCCC3)cc2c1=O	CCT chaperon mod -82 (no result: pAkt inh, Epigenetic reg)
COc1ccc(CNC(=O)CN(C(=O)c2csnn2)c2ccc(F)cc2)cc1	none (no result: Epigenetic reg)
CC(=O)Oc1ccc(N(C(C)=O)S(=O)(=O)c2ccc(C)cc2C)c2ccccc12	uPA generation 10µM (no result: Epigenetic reg)
CC1(C(=O)NS(=O)(=O)c2cccc(C#N)c2)CCN1C(=O)C1(c2ccc(Cl)cc2)CCC1 (stereo not given)	none (no result: Mm-Cpn inhibitor, uPA generation, Epigenetic reg, MBNL1 CUG block)
N#C/C(=C\c1sc(N2CCOCC2)nc1-c1ccccc1)C(=O)Nc1cccc2ccccc12	Epigenetic reg 13µM (no result: pAkt inh, uPA generation, CCT chaperon mod)
COc1cccc(/C(=N/O)C2CC2c2ccc(Cl)cc2)c1 (stereo not given)	none
COc1cccc(Nc2cc(C)nc3nc(-c4ccc(Cl)cc4)nn23)c1	none (no result: pAkt inh, Mm-Cpn inhibitor, uPA generation, CCT chaperon mod, MBNL1 CUG block)
CCOC(=O)c1c(C)nc2sc3c(=O)n(-c4ccc(C(C)=O)cc4)cnc3c2c1-c1ccc(Cl)cc1	none
Cc1[nH]c2ccccc2c1/C=C/c1cc[n+](C)cc1	Epigenetic reg 14µM, MBNL1 CUG block inconclusive
O=C(c1ccc(S(=O)(=O)N2CCCCC2)cc1)N1CCCc2ccccc21	pAkt inh -107.5%
O=[N+]([O-])c1nn(-c2ccc3c(c2)OCCO3)n(O)c1=NC1CCN(Cc2ccccc2)CC1	uPA generation 4.5µM, MBNL1 CUG block inconclusive
COc1ccc(Cn2ccnc2SCC(=O)Nc2ccc(C)cc2C)cc1	none (no result: pAkt inh, Mm-Cpn inhibitor, uPA generation, CCT chaperon mod, MBNL1 CUG block)
C[C@]1(O)CC(=O)C=C[C@H]1Nc1ccccc1	uPA generation 8.9µM (no result: Mm-Cpn inhibitor, Epigenetic reg, MBNL1 CUG block)
CC[C@@H](C)[C@H](NC(=O)OC(C)(C)C)c1nnc(S(=O)(=O)Cc2cc(C)ccc2C)o1	pAkt inh -127%
Cc1ccc(O)c(N)c1	uPA generation 2.8µM (no result: Epigenetic reg, MBNL1 CUG block)
CCC/C=C(\CCC)C(NS(=O)(=O)c1cccc2cccnc12)c1ccc(-c2ccccc2)cc1 (stereo not given)	none (no result: pAkt inh, Mm-Cpn inhibitor, uPA generation, CCT chaperon mod, MBNL1 CUG block)
CNC(=S)NNC(=O)COc1ccccc1C	none
COc1ccc(NC(=O)CN(C)C(=O)CC2CCCC2)cc1	none (no result: Epigenetic reg, MBNL1 CUG block)
CC(C)n1ncc2c(C(=O)NCc3cccnc3)cc(C3CC3)nc21	none (no result: Epigenetic reg, MBNL1 CUG block)
COc1ccc(OC)c2sc(NC(=O)CCS(=O)(=O)c3ccccc3)nc12	uPA generation 7.1µM (no result: Mm-Cpn inhibitor, Epigenetic reg, MBNL1 CUG block)
COc1ccc2[nH]cc(C(=O)N3CCCCC3)c(=O)c2c1	none
Cc1cc(C)c(C(=O)CC2(O)C(=O)Nc3ccccc32)cc1C (stereo not given)	pAkt inh -116%
CCCCOC(=O)CSc1n[nH]c(=O)[nH]c1=O	pAkt inh -124%
Cc1ccc(S(=O)(=O)N2CCN(C(=O)COC(=O)CC(C)c3ccccc3)CC2)c(C)c1 (stereo not given)	none (no result: Epigenetic reg, MBNL1 CUG block)
CC1CCN(S(=O)(=O)c2ccc(C(C)C)cc2)CC1	none
CCOC(CCn1c(SCC(=O)NC2CCCC2)nc2ccccc2c1=O)OCC	none (no result: Epigenetic reg)
O=C(Nc1ccccc1)c1sc(N2CCOCC2)nc1-c1ccccc1	none
C[n+]1c2n(c3ccccc31)N=C(c1ccc(Cl)cc1)CS2	MBNL1 CUG block inconclusive
CN1CCN(CCCNC(=O)c2ccc3c(Cl)c4c(nc3c2)CCCC4)CC1	uPA generation 11.2µM, MBNL1 CUG block inconclusive (no result: Epigenetic reg)
Cc1ccc(S(=O)(=O)c2ncccc2[N+](=O)[O-])cc1	uPA generation 4µM, MBNL1 CUG block inconclusive (no result: Epigenetic reg)
CC1=CC(=C2C(=O)c3ccccc3C2=O)C=C(C)N1C	MBNL1 CUG block inconclusive
COc1ccc(N2CCN(C(=O)[C@@H](NC(=O)c3ccccc3Cl)C(C)C)CC2)cc1	none (no result: Epigenetic reg)
CCOCCCNC(=O)c1cn(CC)c2ccc(S(=O)(=O)N3CCC(C)CC3)cc2c1=O	none (no result: Epigenetic reg)
Cc1ccc(CNC(=O)C2CCCN(C(=O)Nc3ccc(F)cc3)C2)cc1 (stereo not given)	none (no result: Epigenetic reg)
O=C(c1ccc(Cn2cc(Cl)cn2)o1)N1CCN(Cc2ccc3c(c2)OCO3)CC1	pAkt inh -111%
CCc1cc2c(CN3CCN(CCO)CC3)cc(=O)oc2cc1O	pAkt inh -106%
CN(Cc1cnn(Cc2ccccc2)c1)C(=O)c1cccc(S(=O)(=O)N2CCOCC2)c1	uPA generation 6.3µM (no result: Epigenetic reg, MBNL1 CUG block)
CC(C)C[C@@H](C=O)NC(=O)[C@H](CC(C)C)NC(=O)[C@H](CC(C)C)NC(=O)OCc1ccccc1	Epigenetic reg 1.3µM (no result: pAkt inh, Mm-Cpn inhibitor, uPA generation, CCT chaperon mod, MBNL1 CUG block)
O=C(OCC(=O)N1CCN(c2ccccc2)CC1)c1cccc(Cl)c1	pAkt inh -113.2%
COc1ccc(C(=O)N(CN2CCCC2=O)c2ccccc2OC)cc1OC	pAkt inh -111%
